From PubChem BioAssay (NCI) come the findings set out here.

This is part of a sample that, as a whole, favours compounds with a hit. Of some 83,000 tested, about 20% had one in any assay.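 Cells were grown in 96-well plates and exposed to the test compound at a single concentration for 48 hours; results are reported as percent growth, with values below 10 considered active.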 Unmarked numbers belong to inactive results. Active and inactive are the calls of the source.

Test in all cases: NCI-60 one-dose screen, 48 h (100 = growth as untreated, 0 = no growth, -100 = all killed)
The subject of experiment [1] is T-47D breast. Conditions: 10 µM.
Experiment [2] relates to BT-549 breast. Conditions: 10 µM unless noted.
The subject of experiment [3] is MDA-MB-435 melanoma. Conditions: 10 µM unless noted.
In experiment [4] the test system is SW-620 colon. Conditions: 10 µM unless noted.
The subject of experiment [5] is HCT-116 colon. Conditions: 10 µM unless noted.
In experiment [6] the test system is HCC-2998 colon. Conditions: 10 µM unless noted.
Experiment [7] deals with KM12 colon. Conditions: 10 µM unless noted.
In experiment [8] the test system is MCF7 breast. Conditions: 10 µM unless noted.

In the case of `CN(C)C(=S)SCN1C(=O)c2ccc([N+](=O)[O-])cc2S1(=O)=O`, the growth is 102% in experiment [1]; 80.8% in experiment [2]; 101% in experiment [3]; 90.1% in experiment [4]; 95.7% in experiment [5]; 102% in experiment [6]. Further, in experiment [7], the growth was 96.1%.

For the compound `Cc1nc2cc(Nc3nc(Nc4ccc(F)cc4)nc(-c4cccs4)n3)ccc2n1Cc1ccccc1`, the growth in experiment [1] is 23.3%; in experiment [2], 69.5%; in experiment [3] it was 43.8%; in experiment [4], 68.1%; in experiment [5], 24.2%; in experiment [6] it was 72.1%. The growth in experiment [7] was 25.2%.

As to `COC(=O)/C=C1/CCC2C3CCC4=CC(=O)C(Br)CC4(C)C3C(=O)CC12C` (stereo not given), the growth in experiment [1] was 54.8%; in experiment [2], 95.9%; in experiment [3] it was 76.3%; in experiment [4], 69.2%; in experiment [8] it was 42.3%; in experiment [6], 62.1%. Besides, the growth in experiment [7] is 81.1%.

With `Oc1ccccc1/C=N/Nc1nc2ccccc2s1`, the growth in experiment [1] was 37.8%; in experiment [2], 51.4%; in experiment [3], 56.9%; in experiment [4], 50.1%; in experiment [8] it was 20.2%; in experiment [7] it was 22.1%.

With `O=C1NC(=O)C(CSc2ccccc2)(c2ccccc2)N1` (stereo not given), the growth was 93.4% in experiment [1]; 100% in experiment [2]; 112% in experiment [3]; 106% in experiment [4]; 102% in experiment [5]; 96.4% in experiment [6]. Also, the growth in experiment [7] was 113%.

For the compound `COc1ccc(Nc2[nH]n(C3=Nc4ccccc4Sc4ccccc43)c(=O)c2C#N)cc1`, the growth is 17.9% in experiment [1]; 52.8% in experiment [2]; 30.7% in experiment [8]; 30.6% in experiment [5]; 40.8% in experiment [6]; 43.8% in experiment [7].

Consider `C[C@H]1C(=O)C23CCC1C[C@@]21O[C@@H]2C(C)(C)C=CC(=O)C23COC1=O`, for which the growth was 98.4% in experiment [1]; 106% in experiment [2]; 107% in experiment [3]; 108% in experiment [4]; 96.5% in experiment [5]; 104% in experiment [6]. For the same compound, the growth in experiment [7] is 113%.

On to `Oc1cccc(Nc2nc(-c3ccccn3)cs2)c1`, for which the growth in experiment [1] was 87.3%; in experiment [2] it was 95.1%; in experiment [3], 105%; in experiment [8] it was 84.1%; in experiment [5], 97.1%; in experiment [7], 103%.

For the compound `O=c1oc2ccccc2cc1-c1csc(N/N=C/c2cc3ccccc3nc2Cl)n1`, the growth in experiment [1] was 90.8%; in experiment [2], 105%; in experiment [3], 95.7%; in experiment [4] it was 106%; in experiment [5] it was 105%; in experiment [6], 102%. Moreover, the growth in experiment [7] is 100%.

`COc1cc(-c2ccc3cc(OC)c(OC)c(OC)c3c2)cc(OC)c1OC`: the growth in experiment [1] is 50.7%; in experiment [2], 72.2%; in experiment [3] it was -16.7% (active); in experiment [4], 47.3%; in experiment [5] it was 54.1%; in experiment [7], 37.5%.

Consider `CNc1ccc(Br)cc1-c1n[nH]c(=O)[nH]c1=O`, for which the growth in experiment [1] is 109%; in experiment [2] it was 99.9%; in experiment [3], 98.8%; in experiment [4] it was 92.9%; in experiment [8] it was 90.2%; in experiment [6], 107%. Further, the growth in experiment [7] was 111%.

With `C=CC(=O)N1CC2(CC(n3nc(-c4ccc(Oc5ccccc5)cc4)c4c(N)ncnc43)C2)C1`, the growth in experiment [1] is 36.4%; in experiment [2] it was 29.9%; in experiment [3], 30.4%; in experiment [4], 78.8%; in experiment [5], 45.4%; in experiment [6], 64.9%. The growth in experiment [7] is 48.9%.

In the case of `COc1ccc2c(c1)c(=O)oc1c(C)c(OCC(C)=O)ccc12`, the growth was 104% in experiment [1]; 102% in experiment [2]; 89.4% in experiment [3]; 101% in experiment [4]; 104% in experiment [5]; 98.1% in experiment [6]. Besides, the growth in experiment [7] was 96.6%.

With `C[C@@H](Oc1cc(-c2cnn(C3CC4(CCNCC4)C3)c2)cnc1N)c1c(F)ccc(Cl)c1Cl`, the growth is -27.9% (active) in experiment [1]; 58.6% in experiment [2]; -70.4% (active) in experiment [3]; -46% (active) in experiment [4]; -22.5% (active) in experiment [5]; 6.25% (active) in experiment [6].

On to `FC(F)(F)c1cc(CNc2ncc(Br)c(Cl)n2)cc(C(F)(F)F)c1`, for which the growth in experiment [1] was 89.8%; in experiment [2], 83.7%; in experiment [4] it was 105%; in experiment [8] it was 95.7%; in experiment [5], 90.2%; in experiment [6], 102%. The growth in experiment [7] is 105%.

Consider `O=C(CCc1nnc2sc(/C=C\c3ccccc3)nn12)c1nc2ccccc2[nH]1`, for which the growth in experiment [1] was 61.1%; in experiment [2], 93.1%; in experiment [3] it was 83.8%; in experiment [4], 118%; in experiment [8] it was 77.3%; in experiment [6] it was 95.8%. The growth in experiment [7] is 92.5%.

Take `OC[C@@H](O)[C@@H](O)CO`: the growth in experiment [1] was 103%; in experiment [2], 101%; in experiment [3] it was 100%; in experiment [4], 98.4%; in experiment [5], 102%; in experiment [6], 102%. The growth in experiment [7] is 105%.

In the case of `COc1ccc(OC2=C(C#N)C(=N)N3c4ccccc4Sc4ccccc4C3N2)cc1` (stereo not given), the growth in experiment [1] was 87%; in experiment [2], 96.9%; in experiment [8], 95.6%; in experiment [5], 103%; in experiment [6], 95.2%; in experiment [7], 97.7%.
